Results published in PubChem BioAssay (Tox21).
Results filed as inconclusive are left out. Unmarked numbers belong to inactive results. Activity calls are given as the source filed them. Calls follow the shape of the dose curve; as a rule, active = well fitted activation curve with a large enough effect in the repeat runs; inconclusive = weak or mixed curves; inactive = no such curve, though single readings can be large or run the other way.

assay: qHTS assay for small molecules that induce genotoxicity in human embryonic kidney cells expressing luciferase-tagged ATAD5 (AID 651632); conditions: HEK293T ATAD5-luciferase induction, 16 h; series mostly up to 83.3 µM; activation: at the top concentration; also: nearly all actives have a fitted effect of over 15% in size
Description: U.S. Tox21 Program National Center for Advancing Translational Sciences [NCATS] NIH Chemical Genomics Center [NCGC] U.S. Environmental Protection Agency [EPA] National Institutes of Environmental Health Sciences [NIEHS] National Toxicology Program [NTP] U.S. Food and Drug Administration [FDA] Tox21 Assay Overview: As cancer cells divide rapidly and during every cell division they need to duplicate their genome by DNA replication. The failure to do so results in the cancer cell death. Based on this concept, many chemotherapeutic agents were developed but have limitations such as low efficacy and severe side effects etc. A new cell based assay was developed to find the compounds that effectively block DNA replication either by directly damaging DNA or by inhibiting other cellular mechanisms. Enhanced Level of Genome Instability Gene 1 (ELG1; human ATAD5) protein levels increase in response to various types of DNA damage. Using a luciferase reporter-gene tagged with ATAD5, a cell-based assay [developed by Kyungjae Myung, NHGRI, NIH] was used to measure the induction of ATAD5 in human embryonic kidney cells (HEK293T). So, increase in luciferase activity can be used to identify the compounds that cause genetic stress.
Tox21 Assay Protocol Summary: For genotoxicity screening, 2,000 cells in 5 uL/well were dispensed into white, solid-bottom 1536-well plates using a Multidrop Combi (Thermo Scientific) dispenser. Following transfer of 23 nL compound or DMSO vehicle by a pin tool, the plates were incubated 16 hr at 37C and 5% CO2. 5 ul Amplite (AAT Bioquest, Inc.) was then added to each plate and following 30 min incubation at room temperature, luciferase activity was quantified on a ViewLux CCD-based plate reader.
% is scaled to controls: 0 for no effect and ±100 for the full control effect; potency is read from the fitted curve at half-maximal effect.

SMILES | activation | Potency
CCCCCCCC/C=C\CCCCCCCC(=O)OC | 2.21% | –
CC(=O)CC(c1ccc([N+](=O)[O-])cc1)c1c(O)c2ccccc2oc1=O (stereo not given) | -0.682% [at 39.1 µM] | –
CCOC(=O)OCC | 1.08% [at 95.3 µM] | –
Nc1nccs1 | – | inactive
CCCCN(CCCC)C(=S)SSC(=S)N(CCCC)CCCC | 5% | –
CCOC(=O)CC(=O)C(=O)OCC | 1.94% | –
O=C1NCCN1 | 1.55% | –
O=C(CS)OCCOC(=O)CS | – | 30.6 µM (active)
CCCCCCCCCCCC[N+](C)(C)CCCS(=O)(=O)[O-] | 2.75% [at 95.3 µM] | –
C[N+](C)(C)CCOC(N)=O | -3.26% | –
Brc1cc(-c2ccc(Br)c(Br)c2Br)cc(Br)c1Br | 0.5% | –
CC(C)CCCCCOC(=O)CCCCC(=O)OCCCCCC(C)C | 2.99% | –
ON(Cc1ccccc1)Cc1ccccc1 | 1.58% | –
O=S1OCCO1 | 2.38% [at 95.3 µM] | –
CC(C)CCCCCCOC(=O)CCCCC(=O)OCCCCCCC(C)C | 2.12% | –
C[C@@H]1C[C@H]2[C@@H]3CCC4=CC(=O)C=C[C@]4(C)[C@@]3(F)[C@@H](O)C[C@]2(C)[C@H]1C(=O)CO | 2.73% | –
O=c1[nH]c2ccc(S(=O)CCN3CCC(Cc4ccc(F)cc4)CC3)cc2o1 (stereo not given) | -4.66% | –
CCCOCCOCCO | 0.838% | –
c1cc[c]([Bi]([c]2ccccc2)[c]2ccccc2)cc1 | -2.12% | –
O=C(CCCCCCCCC#CI)Oc1ccccc1 | -0.887% | –

SMILES | activation | Potency
CCCCCCCCCCCCCCCCBr | 2.22% [at 39.1 µM] | –
NC(=O)Nc1ccc(Cl)cc1 | -0.66% | –
CC(C)C(=O)O | 2.23% | –
CN1CCN(c2c(F)cc3c(=O)c(C(=O)O)cn4c3c2OCN4C)CC1 | 0.552% | –
OCCSc1ccccc1 | 0.375% | –
O=[N+]([O-])c1cccc(S(=O)(=O)NCCNS(=O)(=O)c2cccc([N+](=O)[O-])c2)c1 | -1.42% | –
OC/C(Br)=C(\Br)CO | 6.45% | –
COc1ccccc1N=Nc1c(S(=O)(=O)O)cc2cc(S(=O)(=O)O)cc(NC(C)=O)c2c1O | -5.71% | –
CC1=CC(=O)CC(C)(C)C1(O)/C=C/C(C)=C\C(=O)O (stereo not given) | 3.01% | –
Nc1ccc(S(=O)(=O)O)cc1 | 4.47% [at 95.3 µM] | –
C[C@@H]1C[C@H]2[C@@H]3CCC4=CC(=O)C=C[C@]4(C)[C@@]3(F)[C@@H](O)C[C@]2(C)[C@@]1(O)C(=O)CO | 6.01% [at 95.3 µM] | –
O=C(N[C@@H](c1ccccc1)[C@@H]1CCCCN1)c1cccc(C(F)(F)F)c1Cl | 2.37% | –
C=CC(C)=CCC=C(C)C | 3.04% | –
COc1cc2[nH]c(=O)[nH]c(=O)c2cc1OC | 5.8% [at 39.1 µM] | –
C=CC(C)(C)CC(=O)OC | 1.23% [at 95.3 µM] | –
CCOC(=O)[C@@H](C)Oc1ccc(Oc2nc3ccc(Cl)cc3o2)cc1 | -5.02% | –
Oc1cc(O)c(Cl)cc1Cl | -2.55% [at 95.3 µM] | –
COc1cc2ncnc(Nc3ccc(F)c(Cl)c3)c2cc1OCCCN1CCOCC1 | -7.66% | –
CCNC(=O)N1CCN(CCCC(c2ccc(F)cc2)c2ccc(F)cc2)CC1 | -5.97% | –
O=C(NCCCN1CCOCC1)c1ccc(Cl)cc1 | 1.52% | –
